Screens: PubChem BioAssay, National Center for Advancing Translational Sciences (NCATS)
Many of the other results were omitted from the sample, so hits are more common in it than they were.
Pf Dd2 inh: blocks in vitro growth of P. falciparum Dd2. P. falciparum Dd2 growth, SYBR Green, 72 h. Potency, µM (titrated, usually from 28.9 µM), inactives show top-dose activity, negative = inhibition, hits mostly inhibitors. 120,000 tested, 4.3% active; active means well fitted inhibition curve with a large enough effect;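 further: plate controls were DMSO vehicle for no effect and reference drug for full effect; nearly all actives have a fitted effect of over 65% in size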
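Infected erythrocytes (Dd2, 0.3% parasitemia, 2.5% hematocrit final) are added to compound in RPMI-1640/Albumax II medium, grown 72 h at 37C in low oxygen, then lysed with saponin/Triton-X containing SYBR Green and read by fluorescence.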
The depositor's hits bear a star; i = inactive; [ ] = remark or other dose. Potency means the concentration at half of the fitted maximal effect.

SMILES	Pf Dd2 inh
Fc1cccc(-c2cc(-c3cn[nH]c3)c3cncn3c2)c1	-2%[44.1 µM]
COCCN1C(=O)c2ccccc2C(C(=O)NCCc2ccc(OC)cc2)C12CCCC2 (configuration not stated)	i
Cc1ccc(-n2ncc(C(=O)N3CCC(c4ccccc4)C3)c2C2CCN(C(=O)OC(C)(C)C)CC2)cc1 (configuration not stated)	11µM*
COCCNC(=O)C1CCN(C(=O)c2nnn3c2COC(c2ccc(C)cc2)C3)CC1 (configuration not stated)	i
O=C(c1ccc(C(F)(F)F)cc1)N1CCCC(c2nn(-c3ccc(F)cc3)c(=O)[nH]2)C1 (configuration not stated)	i
c1ccc(CNC[C@H]2Cn3c(-c4ccccc4)cnc3CO2)cc1	11µM*
O=C1CO[C@H]2CN(Cc3c[nH]c4ccccc34)C[C@H]2N1	-21%[44.1 µM]
C[S+](=O)([O-])N1CCC(Cn2ccc3c(N4CCOCC4)nc(-c4ccc(CO)cc4)cc32)CC1	-1%
CCOc1ccc(C(=O)Nc2cc3c(cc2N2CCCC2)n(C)c(=O)c(=O)n3C)cc1OCC	-16%
CN(Cc1ccccc1)C1CCOC2(CCN(C(=O)NC3CCCC3)CC2)C1 (configuration not stated)	6.3µM*
O=C(c1ccc2nccn2c1)N1CCN(c2ccc(F)cc2)CC1	-7%
COc1ccc(Cl)cc1NC(=O)c1cc2ccc3ccc(C)[nH]c3c2n1	11µM*
OCc1cc(CC2(NC3CCC3)COC2)no1	i
C=CCCC(CN1CCSCC1)Oc1nc(OC)cc(OC)n1 (configuration not stated)	-18%
O=C(NCCc1noc(-c2ccccc2)n1)c1ccc(Cl)s1	-20%
CCN1C(=O)CCc2cc(NC(=O)c3ccc(F)cc3)ccc21	i
CCOC(=O)c1cc(-c2ccccc2)n(CC(=O)Nc2cc(Cl)c(OC)cc2OC)c1C	i
COc1ccccc1-c1cc([C@H]2CN3CC[C@H]2C[C@@H]3CNS(=O)(=O)c2ccc(NC(C)=O)cc2)nc(C)n1	i
COCCCNC(=O)c1cnn(-c2ccc(F)cc2F)c1C1CCNCC1	-3%
CCn1ccc(C(=O)N2c3ccccc3CC2c2nc(C3CC3)no2)n1 (configuration not stated)	i[5.79 µM]
CC1=C[C@@H](CNC(=O)c2ccccc2)[C@H](C(C)C)C[C@H]1CC(=O)N1CCCC1	11µM*
COc1ccc(CN2Cc3cc(NC(=O)Cc4cccs4)ccc3OC(C)C2=O)cc1 (configuration not stated)	-5%
CCN(CC)Cc1nc(C2(O)CCN(C(C)=O)CC2)cs1	19%[44.1 µM]
COc1ccc(NC(=O)c2ccc(-c3nc(CSc4ccccc4)c(C)o3)cc2)cc1OC	i
CN(C)c1cc(=O)c2ccnc(-c3cccc(CO)c3)c2o1	-17%[44.1 µM]
SMILES	Pf Dd2 inh
CCOC(=O)c1c(NC(=O)c2cc(OC)c(OC)c(OC)c2)sc2c1CCCC2	45%
Cc1ncnc(N2CCC(CO)(Cc3ccccc3C(F)(F)F)CC2)c1C	-19%
COc1ccc(C2C(C(=O)Nc3ccccc3)=C(C)Nc3c(C(=O)Nc4ccccc4)cnn32)cc1 (configuration not stated)	3.5µM*
COC(=O)c1ccc(NC(=O)CSc2ccc(-c3sc(-c4ccccc4)nc3C)nn2)cc1	13µM*
C#CCNC(=O)c1nc(-c2ccc([S+](C)(=O)[O-])cc2)c2cnccn12	i
Cc1nn2c(c1-c1ccccc1Oc1ccccc1)N(Cc1cccc(C#N)c1)CCC2	-9%[44.1 µM]
CCc1ccc2oc(-c3cccc(NC(=O)c4ccc(N5CCC(C)CC5)c([N+](=O)[O-])c4)c3)nc2c1	7.9µM*
COC(=O)C[C@@H]1CCN(C(=O)COc2ccccc2)C[C@@H]1CC1=NCCc2cc(OC)c(OC)cc21	i
CC1CCCN(C(=O)c2cc3c(Cl)nc4ccccc4c3s2)C1 (configuration not stated)	-2%
CCOC(=O)C1=CN(CC(=O)Nc2ccccc2C)S(=O)(=O)N=C1C	48%
C[S+](=O)([O-])N1CCC2(CC1)C(=O)NN=C2c1ccncc1	22%[44.1 µM]
CC(C)Cc1ccc(CN2CCC3(Cc4ccccc4CNC3=O)C2)cc1 (configuration not stated)	13µM*
O=C(O)CCC(=O)N1Cc2ccccc2CC2(CCCN(CC3CCCCC3)C2)C1 (configuration not stated)	22%
COc1ccc(N2CC(NC(=O)c3ccc(Br)o3)CC2=O)cc1 (configuration not stated)	i
O=C(CCn1nnc2ccccc21)N1CCC2(CC1)[C@H](O)C[C@@H]2OCCO	26%
CC(C)Nc1nc2c(-c3cccc(Br)c3)nnn2c2ccccc12	i
Cc1ccc(-n2nc(C)c3c(C(=O)Nc4ccccc4C(F)(F)F)cc(C)nc32)cc1	-13%
CC(=O)N1CC2(CCN(CC3CC3)CC2)Cc2ccccc21	-14%[44.1 µM]
CCOC(=O)c1cc(-c2ccccc2)n(CCCC(=O)Nc2ccc(C)cc2Cl)c1C	i
CCCOCCNC(=O)c1c(C)noc1-c1cccs1	i
CC(C)CCN1CCOc2cc([S+](=O)([O-])Nc3nncs3)ccc2C1	i
O=C1CSc2ccccc2N1CC(=O)N1CCCCC1c1nccs1 (configuration not stated)	-13%
O=C1NCCCCCCN(Cc2ccncc2)[C@@H]2CN(Cc3cccnc3)CC[C@H]12	-19%
O=C(O)c1ccc(CN2Cc3[nH]cnc3C[C@H]2c2nc(-c3ccc(F)cc3)no2)cc1	-23%[44.1 µM]
COCCN1C(=O)c2ccccc2C(C(=O)Nc2nc(C)c(C)s2)C12CCCC2 (configuration not stated)	7.9µM*
SMILES	Pf Dd2 inh
COc1ccc(C(=O)Nc2ncc(-c3ccc(OC)nc3)c3c2OCC3)cc1	-15%[44.1 µM]
O=C(NCCCN1CCN(c2ccccc2F)CC1)c1nnc(Cc2ccc(Cl)cc2Cl)o1	-6%
Cc1ccc(NC(=O)N2CCc3c(c4ccccc4n3C)C2)cc1	i
COc1ccccc1-c1cnc(Nc2cncnc2)c2c1CCO2	i
N#C/C(=C\c1c(Oc2ccc(Br)cc2)nc2ccccn2c1=O)c1nc2ccccc2s1	6%
COc1ccc(C(=O)NC[C@H]2O[C@H](Cc3cc(CN4CCOCC4)on3)CC[C@@H]2O)cc1	-15%
CCOC(=O)N1CCC(NC2CC(=O)N(CCCc3ccccc3)C2)CC1 (configuration not stated)	-10%
O=C(Nc1ccc2c(N3CCCCC3)ncnc2c1)c1ccc(F)c(F)c1	2µM*
O=C(c1ccc2cc[nH]c2c1)N1CCC(N2C(=O)C3(CCCCC3)C2c2ccncc2)CC1 (configuration not stated)	7.1µM*
COc1cccc(-c2nc(CS(=O)(=O)CC(=O)Nc3ccc(C)c(Cl)c3)c(C)o2)c1	-13%
COc1cccc(CCC(=O)N2CCN(C(=O)c3nnn4c3COC(c3ccccc3)C4)CC2)c1 (configuration not stated)	-3%
CC(=O)N1CCN(Cc2nc3c(n2Cc2ccccc2)C(=O)N(Cc2cccc(Cl)c2)CCN3)CC1	-14%
